The test system of test [1] is Staphylococcus aureus. The note with it: Concentration 32 ug.mL-1;; ASSAY_TEST Inhibition of Bacterial Growth; detection method Absorption (OD600); MEDIA CAMHB; plate type 384well; NBS; CORNING #3640; time 18 hr.
Test [2] concerns Escherichia coli. The note with it: Concentration 32 ug.mL-1;; ASSAY_TEST Inhibition of Bacterial Growth; detection method Absorption (OD600); MEDIA CAMHB; plate type 384well; NBS; CORNING #3640; time 18 hr.

Results with a measured potency or affinity are listed apart.

On to `CCCCc1ccc(NC(=O)Cn2nc3ccc(C(=O)Nc4ccc(OC)cc4)cn3c2=O)cc1`, for which the Inhibition in test [1] is recorded as 3.96%; in test [2], -4.6%.

As for `Cc1cc(C)cc(N(Cc2cccc(Cl)c2)S(=O)(=O)c2cccn3cnnc23)c1`, the Inhibition in test [1] is 7.13%; in test [2] it was -3.73%.

In the case of `CSc1cccc(NC(=O)Cn2nc3ccc(SC4CCCCC4)nn3c2=O)c1`, the Inhibition is recorded as -9.19% in test [1] and -2.76% in test [2].

On to `Cc1ccc(NC(=O)Cn2nc3c(SC4CCCCC4)nccn3c2=O)c(Br)c1`, for which the Inhibition in test [1] was 0.51%; in test [2], -5.93%.

With `Cc1ccc(NC(=O)Cn2nc3c4cc(-c5ccc(C)c(C)c5)nn4ccn3c2=O)cc1`, the Inhibition in test [1] is 7.11%; in test [2], -1.34%.

`O=C(Cn1nc2c(Sc3ccccc3)nccn2c1=O)Nc1cc(F)ccc1F`: the Inhibition in test [1] is 0.01%; in test [2], -13.52%.

Turning to `CCCCOc1ccc(-c2cc3c4nnc(SCC(=O)Nc5ccc(CC)cc5)n4ccn3n2)cc1`, the figures for the Inhibition in test [1] and in test [2] were -9.56% and -11.54%, respectively.

On to `COc1cc(NC(=O)Cn2nc3c(N4CCCC(C)C4)nccn3c2=O)cc(OC)c1` (stereo unspecified), for which the figures for the Inhibition in test [1] and in test [2] were -12.69% and -14.56%, respectively.

In the case of `CC(C)Cn1c(=O)c2sccc2n2c(=O)n(CC(=O)N3CCC(Cc4ccccc4)CC3)nc12`, the figures for the Inhibition in test [1] and in test [2] were -13.33% and -14.95%, respectively.

As to `O=C(Cn1nc2ccc(-c3ccc(Cl)cc3)nn2c1=O)N1CCN(c2ccc(F)cc2)CC1`, the Inhibition is on record as 4.1% in test [1] and -5.18% in test [2].

`Cc1ccc(NC(=O)Cn2nc3c4c5c(sc4ncn3c2=O)CCCC5)c(Cl)c1`: the Inhibition in test [1] was -4.74%; in test [2], -9.07%.

Take `CC(C)CCn1c(=O)c2ccc(C(=O)NC3CCCC3)cc2n2c(=S)[nH]nc12`: the figures for the Inhibition in test [1] and in test [2] were -2% and -7.9%, respectively.

With `O=C(Cn1nc2c(N3CCOCC3)nccn2c1=O)NCc1cccc(C(F)(F)F)c1`, the Inhibition in test [1] is reported as 16.25%; in test [2], -1.74%.

As for `Cc1ccc(NC(=O)Cn2nc3ccc(SC(C)(C)C)nn3c2=O)cc1C`, the Inhibition in test [1] is on record as -0.92%; in test [2], 2.46%.

For the compound `COc1ccc(N2CCN(C(=O)Cn3nc4ccc(S(=O)(=O)C(C)(C)C)nn4c3=O)CC2)cc1`, the figures for the Inhibition in test [1] and in test [2] were 12.76% and 0.99%, respectively.

On to `Cc1c(Cl)cccc1-n1ccn2c(SCC(=O)c3c[nH]c4ccccc34)nnc2c1=O`, for which the results for the Inhibition in test [1] and in test [2] were -2.75% and -4.84%, respectively.

As for `CC(C)(C)NC(=O)Cn1nc2n(Cc3ccco3)c(=O)c3sccc3n2c1=O`, the Inhibition in test [1] is listed as -2.47%; in test [2] it was -8.7%.

In the case of `Cc1ccc(CSc2nnc3c(=O)n(-c4ccc(Br)cc4)ccn23)cc1`, the Inhibition in test [1] is reported as 13.68%; in test [2], -2.08%.

Regarding `Cc1ccccc1Oc1nccn2c(=O)n(CC(=O)Nc3ccc(C(C)C)cc3)nc12`, the figures for the Inhibition in test [1] and in test [2] were -1.76% and -10.99%, respectively.

For `Cc1cc(C)cc(Oc2nccn3c(=O)n(CC(=O)Nc4cccc(Cl)c4)nc23)c1`, the Inhibition is recorded as -12.18% in test [1] and -3.44% in test [2].

Take `O=C(CSc1nnc2c(=O)n(-c3ccccc3)ccn12)Nc1ccc(F)cc1F`: the Inhibition in test [1] is -3.92%; in test [2] it was -2.13%.

Regarding `Cc1nnc2ccc(S(=O)(=O)N(Cc3ccc(Cl)cc3)c3cccc(F)c3)cn12`, the figures for the Inhibition in test [1] and in test [2] were 2.65% and -4.46%, respectively.

As for `Cc1ccc(-c2ccc3nn(CC(=O)NCc4ccc(Cl)cc4)c(=O)n3n2)cc1C`, the Inhibition is given as -0.74% in test [1] and -5.52% in test [2].

With `NC(=O)CSc1nnc2c(=O)n(-c3ccccc3)ccn12`, the Inhibition in test [1] amounted to 9.05%; in test [2], 0.29%.

As for `COc1ccccc1NC(=O)Cn1nc2c(SCc3ccccc3)nccn2c1=O`, the Inhibition in test [1] is -5.43%; in test [2] it was -12.47%.

`COc1ccc(NC(=O)Cn2nc3c(Sc4ccccc4)nc4ccccc4n3c2=O)cc1Cl`: the Inhibition in test [1] was -0.59%; in test [2] it was -7.36%.

Take `Cc1ccc(NC(=O)CSc2nc3ccccc3n3c(C)nnc23)cc1C`: the Inhibition is reported as -20.91% in test [1] and -12.4% in test [2].

On to `O=C(Cn1nc2ccc(-c3ccc(Cl)cc3)nn2c1=O)N1CCN(c2ccccc2)CC1`, for which the Inhibition in test [1] is -1.88%; in test [2], -5.05%.

Take `COc1ccc(-c2nc(CSc3nc4ccccc4n4c(C(C)C)nnc34)c(C)o2)cc1OC`: the Inhibition in test [1] was -10.5%; in test [2], 0.54%.

For the compound `Cc1cc(NC(=O)Cn2c(=O)c3nnc(C(C)C)n3c3ccccc32)ccc1Br`, the figures for the Inhibition in test [1] and in test [2] were 13.77% and 0%, respectively.

On to `O=C(Cn1nc2c3cc(-c4ccc(F)cc4)nn3ccn2c1=O)Nc1ccc(Br)cc1`, for which the Inhibition in test [1] was -9.12%; in test [2], -9.31%.

On to `COC(=O)c1ccc(NC(=O)Cn2c(=O)c3nnc(C(C)C)n3c3ccccc32)cc1`, for which the Inhibition was 8.86% in test [1] and 0.09% in test [2].

In the case of `Cc1ccc(NC(=O)Cn2nc3c(SC4CCCCC4)nccn3c2=O)cc1`, the values for the Inhibition in test [1] and in test [2] were 10.51% and -0.3%, respectively.

On to `O=C(Cn1nc2ccc(Sc3cccc(F)c3)nn2c1=O)NCc1ccc(Cl)cc1`, for which the Inhibition in test [1] worked out at 1.01%; in test [2], 1.23%.

For `O=S(=O)(c1ccc2nncn2c1)N(Cc1cccc(Cl)c1)c1ccccc1`, the Inhibition in test [1] is given as 11.21%; in test [2], -3.7%.

As for `Cc1ccccc1Cn1nc2ccc(-c3ccccc3)nn2c1=O`, the Inhibition was 10.41% in test [1] and 1.97% in test [2].

As to `CCOc1ccc(NC(=O)Cn2nc3c(Sc4ccccc4)nccn3c2=O)cc1`, the Inhibition in test [1] is on record as 1.52%; in test [2] it was -2.95%.

`O=C(Cn1nc2c(Sc3cccc(F)c3)nccn2c1=O)N1CCN(c2ccccc2)CC1`: the Inhibition came to 1.07% in test [1] and 1.18% in test [2].

With `COC(=O)c1ccccc1NC(=O)CSc1nc2ccccc2n2c(C(C)C)nnc12`, the Inhibition is given as 10.06% in test [1] and -3.26% in test [2].

For the compound `CCOc1ccccc1NC(=O)Cn1nc2c(SC3CCCCC3)nccn2c1=O`, the Inhibition in test [1] was 3%; in test [2], -8.56%.

Regarding `COC(=O)c1sccc1NC(=O)Cn1nc2c(Oc3ccccc3)nc3ccccc3n2c1=O`, the Inhibition in test [1] is listed as 9.09%; in test [2], 0.17%.

For `O=C(Cn1nc2c3sc(N4CCCC4)nc3ncn2c1=O)Nc1ccc(C(F)(F)F)cc1`, the Inhibition in test [1] is on record as 13.19%; in test [2] it was -0.19%.

Turning to `CCc1ccccc1Sc1nccn2c(=O)n(CC(=O)N3CCN(c4ccc(F)cc4)CC3)nc12`, the Inhibition is 2.23% in test [1] and -2.15% in test [2].

As for `Cc1oc(-c2ccccc2)nc1CSc1nc2ccccc2n2c(C)nnc12`, the Inhibition in test [1] stood at 4.04%; in test [2], 4.8%.

Regarding `Cc1cccc(Oc2nccn3c(=O)n(CC(=O)N4CCN(c5ccccc5F)CC4)nc23)c1C`, the figures for the Inhibition in test [1] and in test [2] were -3.04% and -9.87%, respectively.

Consider `Cc1cc2nn(CC(=O)Nc3cccc(C)c3C)c(=O)n2c(Nc2ccc(C)c(F)c2)n1`, for which the Inhibition is on record as 9.25% in test [1] and -3.18% in test [2].

For the compound `C=Cc1ccc(CN(c2ccc(C(C)C)cc2)S(=O)(=O)c2cccn3cnnc23)cc1`, the Inhibition in test [1] turned out to be 7.94%; in test [2] it was 0.1%.

As for `Cc1ccc(CN(c2cc(C)cc(C)c2)S(=O)(=O)c2cccn3c(C)nnc23)cc1`, the Inhibition in test [1] is listed as 31.07%; in test [2], -7.16%.

The values above are taken from ChEMBL document CHEMBL4513146, “CO-ADD screening of Karazin Kharkiv National University (Ukraine) compounds”.
